The values below come from PubChem BioAssay (EPA / NIEHS).

The source made the active and inactive calls. The calls were made as follows: active = hit-call score of the fitted dose curve at least 0.9, where 1 is the maximum; inactive = score below 0.9.

The term AC50 denotes the concentration at which the activity in the assay is half-maximal.

Read-out in test [1]: CFLAR gene, CFLAR (gene 8837)
In words: LTEA_HepaRG_CFLAR: Life Technologies and Expression Analysis (LTEA) Assay for CFLAR gene using HepaRG (AID 2283455). Particulars: mRNA level, 48 h; actives raise or lower the signal. The essentials: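 HepaRG cells were plated for 48 h, switched to serum-free induction medium, then exposed in duplicate for 48 h to 8 concentrations (top 100 uM, half-log steps, 0.5% DMSO). CFLAR mRNA was measured by qRT-PCR, normalized to ACTB, GAPDH and POLR2A.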

Read-out in test [2]: Forkhead box O1 (FOXO1), FOXO1 (gene 2308)
In words: LTEA_HepaRG_FOXO1: Life Technologies and Expression Analysis (LTEA) Assay for Forkhead box O1 (FOXO1) using HepaRG (AID 2283456). The note with it: mRNA level, 48 h; actives raise or lower the signal. Put shortly: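 Differentiated human HepaRG cells in serum-free induction medium were exposed in duplicate for 48 h to eight half-log concentrations (top 100 uM, 0.5% DMSO). FOXO1 mRNA was measured by TaqMan qRT-PCR, normalised to ACTB, GAPDH and POLR2A, and fitted bidirectionally against DMSO.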

Read-out in test [3]: growth arrest and DNA damage 45 (GADD45A), GADD45A (gene 1647)
In words: LTEA_HepaRG_GADD45A: Life Technologies and Expression Analysis (LTEA) Assay for growth arrest and DNA damage 45 (GADD45A) using HepaRG (AID 2283458). The note with it: mRNA level, 48 h; actives raise or lower the signal. The essentials: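 Differentiated HepaRG cells exposed 48 h in serum-free induction medium to 8 concentrations, top 100 uM in half-log steps, 0.5% DMSO. GADD45A mRNA quantified by qRT-PCR, normalized to ACTB, GAPDH and POLR2A; bidirectional fit versus DMSO.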

Read-out in test [4]: ABC Transporter (ABCB1), ABCB1 (gene 5243)
In words: LTEA_HepaRG_ABCB1: Life Technologies and Expression Analysis (LTEA) Assay for ABC Transporter (ABCB1) using HepaRG (AID 2283460). The note with it: mRNA level, 48 h; actives raise or lower the signal. The essentials:
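Differentiated human HepaRG cells, plated 48 h then switched to serum-free induction medium, were exposed in duplicate to eight half-log concentrations up to 100 uM in 0.5% DMSO for 48 h. ABCB1 mRNA was measured by TaqMan qRT-PCR, normalized to ACTB/GAPDH/POLR2A.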

Read-out in test [5]: growth arrest and DNA damage 45 (GADD45B), GADD45B (gene 4616)
In words: LTEA_HepaRG_GADD45B: Life Technologies and Expression Analysis (LTEA) Assay for growth arrest and DNA damage 45 (GADD45B) using HepaRG (AID 2283461). The note with it: mRNA level, 48 h; actives raise or lower the signal. Put shortly:
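Human HepaRG monolayers receive chemicals for 48 h at eight half-log concentrations, highest 100 uM, in 0.5% DMSO. Expression is measured by TaqMan qRT-PCR and normalized to ACTB, GAPDH and POLR2A.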

Read-out in test [6]: ABC Transporter (ABCC3), ABCC3 (gene 8714)
In words: LTEA_HepaRG_ABCC3: Life Technologies and Expression Analysis (LTEA) Assay for ABC Transporter (ABCC3) using HepaRG (AID 2283462). Particulars: mRNA level, 48 h; actives raise or lower the signal. Put shortly:
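Transcriptional change of ABCC3 in HepaRG after 48 h treatment, determined by qRT-PCR normalized to endogenous controls. Concentrations spanned eight half-log steps to 100 uM in 0.5% DMSO.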

Read-out in test [7]: ABC Transporter (ABCB11), ABCB11 (gene 8647)
In words: LTEA_HepaRG_ABCB11: Life Technologies and Expression Analysis (LTEA) Assay for ABC Transporter (ABCB11) using HepaRG (AID 2283463). The note with it: mRNA level, 48 h; actives raise or lower the signal. The essentials:
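Differentiated human HepaRG cells were exposed for 48 h in serum-free induction medium to eight half-log concentrations up to 100 uM in 0.5% DMSO. ABCB11 mRNA was quantified by qRT-PCR, normalized to ACTB, GAPDH and POLR2A, and fitted bidirectionally versus DMSO.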

Read-out in test [8]: ABC Transporter (ABCC2), ABCC2 (gene 1244)
In words: LTEA_HepaRG_ABCC2: Life Technologies and Expression Analysis (LTEA) Assay for ABC Transporter (ABCC2) using HepaRG (AID 2283464). The note with it: mRNA level, 48 h; actives raise or lower the signal. Put shortly: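 After plating and 48 h culture, HepaRG medium is replaced with serum-free induction medium and chemicals are added (8 concentrations, max 100 uM, 0.5% DMSO) for 48 h. Total RNA then undergoes qRT-PCR for ABCC2 with housekeeping normalization.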

Read-out in test [9]: Broad substrate specificity ATP-binding cassette transporter ABCG2 (Homo sapiens) (UniProt Q9UNQ0)
In words: LTEA_HepaRG_ABCG2: Life Technologies and Expression Analysis (LTEA) Assay for ABC Transporter (ABCG2) using HepaRG (AID 2283465). The note with it: mRNA level, 48 h; actives raise or lower the signal. The essentials: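 Differentiated HepaRG cells in serum-free induction medium were exposed for 48 h, in duplicate, to eight half-log concentrations up to 100 uM in 0.5% DMSO. ABCG2 mRNA was measured by TaqMan qRT-PCR, normalized to ACTB, GAPDH and POLR2A, and fitted bidirectionally versus DMSO.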

Read-out in test [10]: ATP-citrate lyase (ACLY), ACLY (gene 47)
In words: LTEA_HepaRG_ACLY: Life Technologies and Expression Analysis (LTEA) Assay for ATP-citrate lyase (ACLY) using HepaRG (AID 2283466). The note with it: mRNA level, 48 h; actives raise or lower the signal. The essentials: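 Differentiated human HepaRG cells in serum-free induction medium exposed 48 h, in duplicate, to eight half-log concentrations from 100 uM top in 0.5% DMSO; ACLY mRNA measured by qRT-PCR, normalized to ACTB, GAPDH, POLR2A, fitted bidirectionally versus DMSO.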

Read-out in test [11]: Peroxisomal acyl-coenzyme A oxidase 1 (ACOX1) gene, ACOX1 (gene 51)
In words: LTEA_HepaRG_ACOX1: Life Technologies and Expression Analysis (LTEA) Assay for Peroxisomal acyl-coenzyme A oxidase 1 (ACOX1) gene using HepaRG (AID 2283467). Particulars: mRNA level, 48 h; actives raise or lower the signal. The essentials: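 Differentiated human HepaRG cells were exposed in duplicate for 48 h in serum-free induction medium to eight half-log concentrations up to 100 uM in 0.5% DMSO. ACOX1 mRNA was then quantified by TaqMan qRT-PCR, normalized to ACTB, GAPDH and POLR2A.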

Read-out in test [12]: Alkaline Phosphatase, Placental (ALPP) gene, ALPP (gene 250)
In words: LTEA_HepaRG_ALPP: Life Technologies and Expression Analysis (LTEA) Assay for Alkaline Phosphatase, Placental (ALPP) gene using HepaRG (AID 2283468). Particulars: mRNA level, 48 h; actives raise or lower the signal. The essentials:
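Using human liver HepaRG cells, chemicals are tested in duplicate over 48 h at half-log concentrations topping at 100 uM; phenobarbital 1 mM serves as induction control. ALPP mRNA change by qRT-PCR, bidirectional fit against vehicle.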

Read-out in test [13]: Bcl-2 (BAD) gene, BAD (gene 572)
In words: LTEA_HepaRG_BAD: Life Technologies and Expression Analysis (LTEA) Assay for Bcl-2 (BAD) gene using HepaRG (AID 2283469). The note with it: mRNA level, 48 h; actives raise or lower the signal. The essentials:
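Differentiated human HepaRG cells in serum-free induction medium were exposed in duplicate for 48 h to eight concentrations (top 100 uM, half-log steps, 0.5% DMSO). BAD mRNA was quantified by qRT-PCR normalised to ACTB, GAPDH and POLR2A, with bidirectional fitting versus DMSO.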

Read-out in test [14]: Bcl-2 (BAX) gene, BAX (gene 581)
In words: LTEA_HepaRG_BAX: Life Technologies and Expression Analysis (LTEA) Assay for Bcl-2 (BAX) gene using HepaRG (AID 2283470). Particulars: mRNA level, 48 h; actives raise or lower the signal. Put shortly:
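Differentiated HepaRG cells exposed 48 h in serum-free induction medium, eight half-log concentrations from 100 uM, in duplicate, 0.5% DMSO vehicle. BAX mRNA by TaqMan qRT-PCR, normalised to ACTB, GAPDH and POLR2A.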

Read-out in test [15]: adenosine kinase (ADK) gene, ADK (gene 132)
In words: LTEA_HepaRG_ADK: Life Technologies and Expression Analysis (LTEA) Assay for adenosine kinase (ADK) gene using HepaRG (AID 2283471). Particulars: mRNA level, 48 h; actives raise or lower the signal. Put shortly: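 Following 48 h exposure of HepaRG cells in 0.5% DMSO (top concentration 100 uM, duplicate wells), ADK mRNA induction or suppression was measured by qRT-PCR, normalised to ACTB/GAPDH/POLR2A, and fitted bidirectionally relative to vehicle.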

Read-out in test [16]: Alpha-fetoprotein (AFP) gene, AFP (gene 174)
In words: LTEA_HepaRG_AFP: Life Technologies and Expression Analysis (LTEA) Assay for Alpha-fetoprotein (AFP) gene using HepaRG (AID 2283472). The note with it: mRNA level, 48 h; actives raise or lower the signal. The essentials: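 Differentiated human HepaRG cells exposed 48 h in serum-free induction medium, 8-point half-log series from 100 uM in 0.5% DMSO, duplicate. AFP mRNA by qRT-PCR, normalized to ACTB, GAPDH, POLR2A; bidirectional fit vs DMSO.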

Read-out in the next test: BCL2L11 (gene 10018)
In words: LTEA_HepaRG_BCL2L11: Life Technologies and Expression Analysis (LTEA) Assay for Bcl-2 (BCL2L11) gene using HepaRG (AID 2283473). Particulars: mRNA level, 48 h; actives raise or lower the signal. The essentials: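 Human hepatic HepaRG cultures are treated 48 h with test chemicals (maximum 100 uM, 0.5% DMSO vehicle). Expression of BCL2L11 is measured by qRT-PCR against ACTB, GAPDH and POLR2A, with activity in either direction scored relative to vehicle.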

Read-out in test [17]: Apolipoprotein A-V (APOA5) gene, APOA5 (gene 116519)
In words: LTEA_HepaRG_APOA5: Life Technologies and Expression Analysis (LTEA) Assay for Apolipoprotein A-V (APOA5) gene using HepaRG (AID 2283474). The note with it: mRNA level, 48 h; actives raise or lower the signal. Put shortly: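 Concentration-response of APOA5 expression in HepaRG: eight half-log doses to 100 uM, 48 h, qRT-PCR normalized to ACTB/GAPDH/POLR2A, bidirectional fitting with 0.5% DMSO as baseline.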

Test [18] can be described thus: CEETOX_H295R_TESTO: CeeTox H295R High-throughput Steroidogenesis Assay for Testosterone (TESTO) (AID 2283457). The note with it: actives raise or lower the signal. Put shortly: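 Steroidogenesis in H295R cells following OECD 456 with minor changes; 48 h exposure. Medium testosterone by HPLC-MS/MS, DMSO as baseline, with MTT viability run in parallel.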
Read-out in test [19]: Forkhead box O3 (FOXO3), FOXO3 (gene 2309)
In words: LTEA_HepaRG_FOXO3: Life Technologies and Expression Analysis (LTEA) Assay for Forkhead box O3 (FOXO3) using HepaRG (AID 2283459). Particulars: mRNA level, 48 h; actives raise or lower the signal. The essentials: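 Differentiated human HepaRG cells in serum-free induction medium were exposed in duplicate for 48 h to eight half-log concentrations up to 100 uM in 0.5% DMSO. FOXO3 mRNA was quantified by qRT-PCR, normalized to ACTB, GAPDH and POLR2A, with bidirectional fitting versus DMSO.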

Broad substrate specificity ATP-binding cassette transporter ABCG2 (Homo sapiens), sequence (Q9UNQ0 whole entry, looked up): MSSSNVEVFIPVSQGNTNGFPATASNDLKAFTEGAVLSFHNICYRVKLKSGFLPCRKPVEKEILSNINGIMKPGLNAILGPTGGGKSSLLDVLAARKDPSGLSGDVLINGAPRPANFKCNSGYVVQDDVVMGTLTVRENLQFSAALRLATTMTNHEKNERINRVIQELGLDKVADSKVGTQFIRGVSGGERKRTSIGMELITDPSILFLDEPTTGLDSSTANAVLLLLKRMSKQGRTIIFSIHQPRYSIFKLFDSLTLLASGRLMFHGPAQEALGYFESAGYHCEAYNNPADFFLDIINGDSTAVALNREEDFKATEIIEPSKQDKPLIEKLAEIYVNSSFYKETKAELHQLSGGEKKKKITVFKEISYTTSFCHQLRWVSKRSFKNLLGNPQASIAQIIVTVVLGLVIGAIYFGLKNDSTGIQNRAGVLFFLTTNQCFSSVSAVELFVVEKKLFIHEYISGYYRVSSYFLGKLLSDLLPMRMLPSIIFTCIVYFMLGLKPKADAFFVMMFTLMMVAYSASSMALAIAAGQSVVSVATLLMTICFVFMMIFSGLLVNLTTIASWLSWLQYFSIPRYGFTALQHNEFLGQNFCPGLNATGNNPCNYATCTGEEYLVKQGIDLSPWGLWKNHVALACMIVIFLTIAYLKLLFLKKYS

Take `CCCN(CCC)N=O`: the result in test [1], in test [2], in test [3], in test [4], in test [5] and in test [6] was inactive. Further, the compound was called inactive in [7], in [8], in test [9], in [10], in test [11] and in test [12]. In addition, the compound was called inactive (in test [13]; in test [14]; in [15]; in test [16]; with BCL2L11 (gene 10018); in test [17]).
As to `CCNc1nc(NC(C)C)nc(SC)n1`, the outcome in test [1], in test [2], in test [18], in test [3], in test [4] and in [5] was inactive. The outcome in test [6], in test [8], in test [9], in test [10], in test [11] and in test [13] was inactive. The compound was called inactive (in test [14]; with BCL2L11 (gene 10018); in test [17]). For the same compound, the half-maximal activity concentration (AC50) was 50 µM (active) in [7] and 17.9 µM (active) in test [12].
Turning to `Clc1ccc(C(c2ccccc2Cl)C(Cl)(Cl)Cl)cc1` (configuration not stated), the result in [1], in test [2], in [3], in test [19], in test [5] and in test [6] was inactive. Also, the compound was called inactive (in [10]; in test [11]; in test [12]; in test [13]; in test [14]; with BCL2L11 (gene 10018)). For the same compound, the AC50 in test [4] was 16.9 µM (active); in [7] it was 72.3 µM (active); in test [8], 13.2 µM (active); in test [9], 4.48 µM (active); in [17], 10.7 µM (active).
